Molecules are shown by their SMILES.

The assay concerns HpdR/P_H16_RS18295 3-hydroxypropanoate biosensor (pEH010). Briefly: relative induction of RFP reporter vs primary effector; higher = stronger activation. The settings on record: inducer concentration 5 mM; 6 h; Cupriavidus necator H16; minimal medium + 0.4% gluconate. As to the method: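 Orthogonality screen of 21 primary inducers against 21 transcription factor/inducible promoter–mRFP biosensors in C. necator H16 in minimal medium, robotic 96-well format, 5 mM inducer, 30 °C. OD-normalised RFP fluorescence was read 6 h later and expressed as relative induction (%) = 100 × (FL compound − FL uninduced)/(FL primary inducer − FL uninduced); mean of n=4. Cognate pairs (100% by definition) omitted.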
Turning to `CC(=O)C(C)O` (stereo unspecified) [acetoin], the “relative induction of RFP reporter” value is -0.347%.

As for `O=C(O)CS(=O)(=O)O` [sulfonatoacetate], the “relative induction of RFP reporter” value is -0.0436%.

As to `O=C(O)C(=O)c1ccccc1` [phenylglyoxylate], the “relative induction of RFP reporter” value was -0.296%.

Take `NCCC(=O)O` [β-alanine]: the “relative induction of RFP reporter” value turned out to be 0.231%.

For the compound `O=C(O)c1ccccc1` [benzoate], the “relative induction of RFP reporter” value is -0.293%.

As to `O=C(O)C1CCCCC1` [cyclohexane-1-carboxylate], the “relative induction of RFP reporter” value was -0.461%.

With `N[C@@H](Cc1ccccc1)C(=O)O` [L-phenylalanine], the “relative induction of RFP reporter” value is -0.399%.

`O=C(O)c1ccc(O)c(O)c1` [3,4-dihydroxybenzoate]: the “relative induction of RFP reporter” value was -0.0358%.

As to `C=C(CC(=O)O)C(=O)O` [itaconate], the “relative induction of RFP reporter” value was -0.14%.

As to `O=c1[nH]c(=O)c2nc[nH]c2[nH]1` [xanthine], the “relative induction of RFP reporter” value came out at 0.1%.

As for `O=C(O)c1ccccc1O` [salicylate], the “relative induction of RFP reporter” value came out at 0.195%.

For `N[C@@H](Cc1ccc(O)cc1)C(=O)O` [L-tyrosine], the “relative induction of RFP reporter” value was -0.292%.

With `O=CO` [formate], the “relative induction of RFP reporter” value was determined as 0.0754%.

As to `Nc1ccccc1C(=O)C[C@H](N)C(=O)O` [L-kynurenine], the “relative induction of RFP reporter” value is -0.129%.

Take `OC1OC[C@H](O)[C@H](O)[C@H]1O` (mixture of isomers) [L-arabinose]: the “relative induction of RFP reporter” value came out at 0.017%.

In the case of `O=C(O)C(O)C(O)C(=O)O` (stereo unspecified) [tartrate], the “relative induction of RFP reporter” value was -0.0938%.

Values taken from the supplement of paper PMC7057948, “A genome-wide approach for identification and characterisation of metabolite-inducible systems” (Nature Communications, 2020).
